From the supplement of paper PMC13380429
Values without a mark were called inactive.

Test system: Vero E6 infected with SARS-CoV-2
Assay: inhibition of SARS-CoV-2 cytopathic effect; higher = more antiviral protection, active = above 15
Details: 48 h

Which “inhibition of SARS-CoV-2 cytopathic effect” value (“inhibition” below) (1 nM) does the source give for C[C@@]12CCc3occc3[C@H]1CC[C@@]13C[C@@H](CC[C@H]12)[C@@](O)(CO)C3 [cafestol] here?
Its value is -4.07%.

And the “inhibition” value (8.33 nM)?
The value was -1.86%.

And the “inhibition” value (100 nM)?
Its value is 2%.

And the “inhibition” value (833.33 nM)?
The value was 2.62%.

And the “inhibition” value (10000 nM)?
Its value is 1.59%.

CN1C(CSCC(F)(F)F)Nc2cc(Cl)c(S(N)(=O)=O)cc2S1(=O)=O (stereo not given) [polythiazide] was tested. Which “inhibition” value (1 nM) did it give?
The value was -0.4%.

What about the “inhibition” value (8.33 nM) of the same compound?
The value was 0.91%.

And the “inhibition” value (100 nM)?
The value was 3.31%.

What about the “inhibition” value (833.33 nM) of the same compound?
Its value is -0.95%.

And the “inhibition” value (10000 nM)?
The value was -1.62%.

Which “inhibition” value (1 nM) does the source give for COc1cc(-c2ccc(=O)[nH]n2)ccc1OC(F)F [zardaverine] here?
The value was 0.13%.

And the “inhibition” value (8.33 nM)?
The value was 1.54%.

And the “inhibition” value (100 nM)?
The value was 0.67%.

What about the “inhibition” value (833.33 nM) of the same compound?
The value was 0.7%.

What about the “inhibition” value (10000 nM) of the same compound?
Its value is 2.13%.

With CC(C)(O)CC[C@@H](O)[C@](C)(O)[C@H]1CC[C@@]2(O)C3=CC(=O)[C@@H]4C[C@@H](O)[C@@H](O)C[C@]4(C)[C@H]3CC[C@]12C [20-hydroxyecdysone] as the compound, how does the “inhibition” value (1 nM) read?
Its value is -3.9%.

What about the “inhibition” value (8.33 nM) of the same compound?
The value was -2.28%.

And the “inhibition” value (100 nM)?
Its value is -3.43%.

And the “inhibition” value (833.33 nM)?
The value was 0.03%.

What about the “inhibition” value (10000 nM) of the same compound?
The value was 1.01%.

Which “inhibition” value (1 nM) does the source give for CN(C)CCCCC(=O)Nc1ccc(NC(=S)NC(=O)c2ccc(C(C)(C)C)cc2)cc1 [tenovin-6] here?
The value was -2.53%.

What about the “inhibition” value (8.33 nM) of the same compound?
Its value is 0.01%.

And the “inhibition” value (100 nM)?
The value was -0.72%.

And the “inhibition” value (833.33 nM)?
The value was 4.3%.

And the “inhibition” value (10000 nM)?
The value was 18% (active).

What does the source list for [O-][S+](c1ccccc1)c1ccc2nnnn2n1 (stereo not given)?
inhibition of SARS-CoV-2 cytopathic effect (1 nM): 2.27%; inhibition of SARS-CoV-2 cytopathic effect (8.33 nM): 2.68%; inhibition of SARS-CoV-2 cytopathic effect (100 nM): 0.02%; inhibition of SARS-CoV-2 cytopathic effect (833.33 nM): 1.7%; inhibition of SARS-CoV-2 cytopathic effect (10000 nM): 14%

How did the “inhibition” value (1 nM) turn out when FC(F)(F)c1cc(CO[C@H]2CCCN[C@H]2c2ccccc2)cc(C(F)(F)F)c1 was run?
Its value is 0.32%.

What about the “inhibition” value (8.33 nM) of the same compound?
The value was -2.69%.

And the “inhibition” value (100 nM)?
The value was -5.07%.

And the “inhibition” value (833.33 nM)?
The value was -6.64%.

And the “inhibition” value (10000 nM)?
Its value is 18.1% (active).

CCN(CC)Cc1ccc2cc(COC(=O)Nc3ccc(C(=O)NO)cc3)ccc2c1 [givinostat] was tested. Which “inhibition” value (1 nM) did it give?
The value was -2.85%.

What about the “inhibition” value (8.33 nM) of the same compound?
Its value is -0.88%.

What about the “inhibition” value (100 nM) of the same compound?
Its value is -5.68%.

And the “inhibition” value (833.33 nM)?
The value was -19.8%.

What about the “inhibition” value (10000 nM) of the same compound?
The value was -29.6%.

With C=CC1=C(C)c2cc3[nH]c(cc4nc(cc5[nH]c(cc1n2)c(C)c5CCC(=O)O)C(CCC(=O)O)=C4C)c(C)c3C=C [protoporphyrin-IX] as the compound, how does the “inhibition” value (1 nM) read?
Its value is -0.78%.

And the “inhibition” value (8.33 nM)?
Its value is -0.99%.

And the “inhibition” value (100 nM)?
Its value is -0.13%.

What about the “inhibition” value (833.33 nM) of the same compound?
The value was -0.31%.

What about the “inhibition” value (10000 nM) of the same compound?
Its value is -4.69%.

Which results are given for COC(=O)Nc1nc2cc(Sc3ccccc3)ccc2[nH]1 [fenbendazole]?
inhibition of SARS-CoV-2 cytopathic effect (1 nM): 0.07%; inhibition of SARS-CoV-2 cytopathic effect (8.33 nM): -1.31%; inhibition of SARS-CoV-2 cytopathic effect (100 nM): 0.21%; inhibition of SARS-CoV-2 cytopathic effect (833.33 nM): 0.61%; inhibition of SARS-CoV-2 cytopathic effect (10000 nM): -0.61%

How did the “inhibition” value (1 nM) turn out when N#Cc1cccc(-c2c[nH]c3ncnc(N4CCOCC4)c23)c1 was run?
The value was -1.16%.

And the “inhibition” value (8.33 nM)?
Its value is -0.52%.

What about the “inhibition” value (100 nM) of the same compound?
Its value is -2.71%.

And the “inhibition” value (833.33 nM)?
Its value is -0.07%.

And the “inhibition” value (10000 nM)?
The value was -2.14%.

What does the source list for CN(C)CCC=C1c2ccccc2C=Cc2ccccc21 [cyclobenzaprine]?
inhibition of SARS-CoV-2 cytopathic effect (1 nM): 0.3%; inhibition of SARS-CoV-2 cytopathic effect (8.33 nM): 6.56%; inhibition of SARS-CoV-2 cytopathic effect (100 nM): 3.92%; inhibition of SARS-CoV-2 cytopathic effect (833.33 nM): -1.83%; inhibition of SARS-CoV-2 cytopathic effect (10000 nM): -6.67%

With OC(CNCC(O)C1CCc2cc(F)ccc2O1)C1CCc2cc(F)ccc2O1 (stereo not given) [nebivolol] as the compound, how does the “inhibition” value (1 nM) read?
Its value is -8.56%.

And the “inhibition” value (8.33 nM)?
Its value is -2.57%.

What about the “inhibition” value (100 nM) of the same compound?
The value was -0.54%.

What about the “inhibition” value (833.33 nM) of the same compound?
Its value is -2.81%.

And the “inhibition” value (10000 nM)?
Its value is -3.97%.

CN1CCN(CCCN2c3ccccc3Sc3ccc(Cl)cc32)CC1 [prochlorperazine] was tested. Which “inhibition” value (1 nM) did it give?
The value was -0.92%.

What about the “inhibition” value (8.33 nM) of the same compound?
The value was 0.64%.

What about the “inhibition” value (100 nM) of the same compound?
Its value is 0.48%.

And the “inhibition” value (833.33 nM)?
Its value is -0.06%.

What about the “inhibition” value (10000 nM) of the same compound?
The value was 14.6%.

O=C1C=CC(=O)C2=C1C1c3ccccc3C2c2ccccc21 was tested. Which “inhibition” value (1 nM) did it give?
Its value is 1.05%.

What about the “inhibition” value (8.33 nM) of the same compound?
The value was 0.78%.

And the “inhibition” value (100 nM)?
The value was -0.03%.

And the “inhibition” value (833.33 nM)?
Its value is 2.43%.

And the “inhibition” value (10000 nM)?
The value was 5.57%.

With CC(C)C1=C2[C@H]3CC[C@@H]4[C@@]5(C)CC[C@H](OC(=O)CC(C)(C)C(=O)O)C(C)(C)[C@@H]5CC[C@@]4(C)[C@]3(C)CC[C@@]2([C@@H](O)CN(CCN(C)C)Cc2ccc(Cl)cc2)CC1=O as the compound, how does the “inhibition” value (1 nM) read?
Its value is -0.51%.

And the “inhibition” value (8.33 nM)?
The value was 1.17%.

What about the “inhibition” value (100 nM) of the same compound?
Its value is -0.05%.

And the “inhibition” value (833.33 nM)?
The value was 0.73%.

And the “inhibition” value (10000 nM)?
The value was -1.86%.

What does the source list for CCOC(=O)C1=C(C)NC(C)=C(C(=O)OC)[C@@H]1c1cccc([N+](=O)[O-])c1 (racemic) [nitrendipine]?
inhibition of SARS-CoV-2 cytopathic effect (1 nM): 1.59%; inhibition of SARS-CoV-2 cytopathic effect (8.33 nM): 0.33%; inhibition of SARS-CoV-2 cytopathic effect (100 nM): -3.74%; inhibition of SARS-CoV-2 cytopathic effect (833.33 nM): -0.45%; inhibition of SARS-CoV-2 cytopathic effect (10000 nM): 4.26%

CNCCC=C1c2ccccc2CCc2ccccc21 [nortriptyline] was tested. Which “inhibition” value (1 nM) did it give?
Its value is 1.29%.

What about the “inhibition” value (8.33 nM) of the same compound?
Its value is -0.85%.

What about the “inhibition” value (100 nM) of the same compound?
Its value is 0.56%.

And the “inhibition” value (833.33 nM)?
Its value is 1.26%.

What about the “inhibition” value (10000 nM) of the same compound?
The value was -4.8%.

For O=C(NNc1nc2cc(F)ccc2n2cccc12)c1cnccn1, which “inhibition” value (1 nM) is on record?
The value was -2.31%.

And the “inhibition” value (8.33 nM)?
Its value is 0.82%.

And the “inhibition” value (100 nM)?
Its value is 0.63%.

What about the “inhibition” value (833.33 nM) of the same compound?
The value was 0.71%.

And the “inhibition” value (10000 nM)?
The value was -4.33%.

How did the “inhibition” value (1 nM) turn out when Cc1ncc(C[n+]2csc(CCO)c2C)c(N)n1 [thiamine] was run?
Its value is -3.81%.

What about the “inhibition” value (8.33 nM) of the same compound?
The value was -0.57%.

What about the “inhibition” value (100 nM) of the same compound?
Its value is -1.61%.

What about the “inhibition” value (833.33 nM) of the same compound?
The value was -1.44%.

And the “inhibition” value (10000 nM)?
The value was 0.13%.

Which results are given for CCOc1ccccc1OCC1CNCCO1 (stereo not given) [viloxazine]?
inhibition of SARS-CoV-2 cytopathic effect (1 nM): 5.7%; inhibition of SARS-CoV-2 cytopathic effect (8.33 nM): 7.03%; inhibition of SARS-CoV-2 cytopathic effect (100 nM): 7.67%; inhibition of SARS-CoV-2 cytopathic effect (833.33 nM): 2.71%; inhibition of SARS-CoV-2 cytopathic effect (10000 nM): 3.05%

For O=C(O)C[CH2][Ge](=[O])[O][Ge](=[O])[CH2]CC(=O)O [propagermanium], which “inhibition” value (1 nM) is on record?
The value was -0.42%.

And the “inhibition” value (8.33 nM)?
Its value is 1.44%.

And the “inhibition” value (100 nM)?
The value was 3.85%.

And the “inhibition” value (833.33 nM)?
Its value is -0.73%.

And the “inhibition” value (10000 nM)?
The value was -2.33%.

CC[N+](CC)(CC)CCOc1ccc(/C=C/c2ccccc2)cc1 was tested. Which “inhibition” value (1 nM) did it give?
Its value is -0.65%.

And the “inhibition” value (8.33 nM)?
Its value is 1.39%.

And the “inhibition” value (100 nM)?
Its value is 2.2%.

And the “inhibition” value (833.33 nM)?
Its value is 1.89%.

What about the “inhibition” value (10000 nM) of the same compound?
Its value is 7.99%.

Which results are given for CCNC(=O)[C@@H]1CCCN1C(=O)[C@H](CCCNC(=N)N)NC(=O)[C@H](CC(C)C)NC(=O)[C@@H](C)NC(=O)[C@H](Cc1ccc(O)cc1)NC(=O)[C@H](CO)NC(=O)[C@H](Cc1c[nH]c2ccccc12)NC(=O)[C@H](Cc1cnc[nH]1)NC(=O)[C@@H]1CCC(=O)N1 [alarelin]?
inhibition of SARS-CoV-2 cytopathic effect (1 nM): -0.73%; inhibition of SARS-CoV-2 cytopathic effect (8.33 nM): -1.67%; inhibition of SARS-CoV-2 cytopathic effect (100 nM): 0.97%; inhibition of SARS-CoV-2 cytopathic effect (833.33 nM): 1.34%; inhibition of SARS-CoV-2 cytopathic effect (10000 nM): -0.57%
